Experimental data from PubChem BioAssay AID1159580 (chemical genetic matrix, 2015).
Values joined by “and” are separate entries in the source; they are usually repeats but may differ in a detail not shown here. Equal values may be shown once. The whole screen tested about 5,500 compounds, of which about 2,000 (36%) were called active. Not shown: some 18% with an inconclusive outcome. No stated cut-off is given here; in the data, active means normalized growth mostly below about 0.91 (no sharp cut-off); inconclusive means no clear call, values can overlap the other calls; inactive means mostly above about 0.92. The list shows a part of the results.

Assay: chemical genetic growth profiling, strain panel (AID 1159580);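 further: tested at 20 µM; growth read once vehicle control cultures reached saturation at 30 °C; 1 = growth at the plate median or of vehicle wells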
Settings: S. cerevisiae deletion strains, growth OD

Measured: normalized growth

CC1=C(/C=C/C(C)=C/C=C/C(C)=C\C(=O)O)C(C)(C)CCC1
inactive: locus YAL013W, strain DEP1, stronger effect = lower value 0.968 | locus YAL021C, strain ccr4, stronger effect = lower value 1.01 | locus YAL026C, strain drs2, stronger effect = lower value 0.999 | locus YAL030W, strain snc1, stronger effect = lower value 0.977 | locus YAL040C, strain CLN3, stronger effect = lower value 1.01 | locus YBL061C, strain skt5, stronger effect = lower value 0.984 | locus YBR009C, strain hhf1, stronger effect = lower value 1.01 | locus YBR021W, strain FUR4, stronger effect = lower value 1.02 | locus YBR023C, strain chs3, stronger effect = lower value 0.985 | locus YBR171W, strain sec66, stronger effect = lower value 0.964 | locus YBR229C, strain ROT2, stronger effect = lower value 1 | locus YBR231C, strain swc5, stronger effect = lower value 0.989 | locus YBR279W, strain paf1, stronger effect = lower value 0.996 | locus YCL011C, strain gbp2, stronger effect = lower value 0.994 | locus YCL016C, strain dcc1, stronger effect = lower value 0.999 | locus YCL029C, strain bik1, stronger effect = lower value 0.992 | locus YCL061C, strain MRC1 (second series), stronger effect = lower value 1 | locus YCL069W, strain vba3, stronger effect = lower value 0.986 | locus YCR088W, strain abp1, stronger effect = lower value 0.995 | locus YDL005C, strain med2, stronger effect = lower value 0.979 | locus YDL035C, strain GPR1, stronger effect = lower value 0.95 | locus YDL040C, strain nat1, stronger effect = lower value 0.987 | locus YDL074C, strain BRE1, stronger effect = lower value 0.856 | locus YDL101C, strain DUN1, stronger effect = lower value 1.01 | locus YDL134C, strain PPH21, stronger effect = lower value 1 | locus YDL185W, strain tfp1, stronger effect = lower value 1 | locus YDL192W, strain arf1, stronger effect = lower value 1 | locus YDR001C, strain nth1, stronger effect = lower value 0.987 | locus YDR069C, strain doa4, stronger effect = lower value 0.967 | locus YDR101C, strain arx1, stronger effect = lower value 0.985 | locus YDR137W, strain rgp1, stronger effect = lower value 0.937 | locus YDR150W, strain NUM1, stronger effect = lower value 1.02 and 1.01 | locus YDR159W, strain sac3, stronger effect = lower value 1.01 | locus YDR162C, strain NBP2, stronger effect = lower value 0.957 | locus YDR195W, strain ref2 0.972 | locus YDR297W, strain sur2, stronger effect = lower value 0.987 | locus YDR318W, strain mcm21, stronger effect = lower value 0.97 | locus YDR334W, strain swr1, stronger effect = lower value 0.982 | locus YDR335W, strain msn5, stronger effect = lower value 0.987 | locus YDR363W, strain ESC2, stronger effect = lower value 1.01 | locus YDR388W, stronger effect = lower value 1 | locus YDR392W, strain spt3, stronger effect = lower value 1.01 | locus YDR502C, strain sam2, stronger effect = lower value 0.975 | locus YEL003W, strain gim4, stronger effect = lower value 0.989 | locus YEL037C, strain rad23, stronger effect = lower value 0.979 | locus YEL061C, strain CIN8 (second series), stronger effect = lower value 0.991 | locus YEL061C, strain CIN8, stronger effect = lower value 1 | locus YER002W, strain NOP16, stronger effect = lower value 1.03 | locus YER015W, strain faa2, stronger effect = lower value 0.993 | locus YER016W, strain bim1, stronger effect = lower value 1.02 | locus YER110C, stronger effect = lower value 1 | locus YER111C, strain swi4, stronger effect = lower value 0.954 | locus YER155C, strain BEM2 (second series), stronger effect = lower value 1 | locus YER155C, strain BEM2, stronger effect = lower value 1.01 | locus YER167W, strain BCK2, stronger effect = lower value 0.966 | locus YFR010W, strain ubp6, stronger effect = lower value 0.961 | locus YGL078C, strain dbp3, stronger effect = lower value 1 | locus YGL086W, strain mad1, stronger effect = lower value 0.992 | locus YGL167C, strain pmr1, stronger effect = lower value 0.975 | locus YGL173C, strain kem1, stronger effect = lower value 0.972 | locus YGL227W, strain vid30, stronger effect = lower value 0.974 | locus YGL240W, strain doc1, stronger effect = lower value 0.958 | locus YGL248W, strain PDE1, stronger effect = lower value 0.995 | locus YGL253W, strain hxk2, stronger effect = lower value 0.996 | locus YGR078C, strain PAC10, stronger effect = lower value 0.908 and 1.02 | locus YGR135W, strain pre9, stronger effect = lower value 0.974 | locus YGR229C, strain SMI1, stronger effect = lower value 0.82 and 1.02 | locus YGR252W, strain gcn5, stronger effect = lower value 1.02 | locus YHR013C, strain ard1, stronger effect = lower value 0.982 | locus YHR027C, strain rpn1, stronger effect = lower value 0.997 | locus YHR030C, strain SLT2, stronger effect = lower value 1 and 1.02 | locus YHR079C, strain IRE1 (second series), stronger effect = lower value 0.988 | locus YHR079C, strain IRE1, stronger effect = lower value 1.04 | locus YHR094C, strain hxt1, stronger effect = lower value 0.999 | locus YHR129C, strain ARP1, stronger effect = lower value 0.996 | locus YHR142W, strain chs7, stronger effect = lower value 0.979 | locus YHR200W, strain rpn10, stronger effect = lower value 1 | locus YIL066C, strain RNR3, stronger effect = lower value 0.984 | locus YIL073C, strain SPO22, stronger effect = lower value 0.934 | locus YIL125W, strain kgd1, stronger effect = lower value 0.995 | locus YIR030C, strain dcg1, stronger effect = lower value 1.01 | locus YJL092W, strain hpr5, stronger effect = lower value 0.965 | locus YJL095W, strain BCK1 (second series), stronger effect = lower value 0.99 | locus YJL095W, strain BCK1, stronger effect = lower value 0.918 and 1.01 | locus YJL115W, strain asf1, stronger effect = lower value 0.962 | locus YJL129C, strain trk1, stronger effect = lower value 0.956 | locus YJL134W, strain LCB3, stronger effect = lower value 1 | locus YJL154C, strain vps35, stronger effect = lower value 0.986 | locus YJL164C, strain tpk1, stronger effect = lower value 1.01 | locus YJL166W, strain qcr8, stronger effect = lower value 0.928 | locus YJL168C, strain set2, stronger effect = lower value 0.999 | locus YJL187C, strain SWE1 (second series), stronger effect = lower value 0.986 | locus YJL187C, strain SWE1, stronger effect = lower value 0.994 | locus YJR043C, strain POL32, stronger effect = lower value 0.87 | locus YJR066W, strain TOR1, stronger effect = lower value 0.972
